The results in this text go back to PubChem BioAssay (Tox21).

Records with an inconclusive call do not appear. Activity calls are given as the source filed them. The call rests on the fitted dose curve.
On the % scale 0 is the no-effect control and ±100 the full control effect.

A short description of the assay: qHTS assay to identify small molecule agonists of the NFkB signaling pathway - cell viability counter screen (AID 1159515). Further: nearly all actives have a fitted effect of over 55% in size. The following applies: NFkB-bla ME-180 viability, CellTiter-Glo luminescence, 5 h; series mostly up to 61 µM. An excerpt: National Center for Advancing Translational Sciences [NCATS]
NIH Chemical Genomics Center [NCGC]
U.S. Environmental Protection Agency [EPA]
National Institutes of Environmental Health Sciences [NIEHS]
National Toxicology Program [NTP]
U.S. Food and Drug Administration [FDA]
Transcription factors and their stimulated target gene expression play pivotal roles across many cellular processes including responses to environmental stimuli. Proper regulation of associated pathways is critical to maintain cell health and function. Constitutive activation of transcription factor pathways has been implicated in tumors as it may block cellular functions such as apoptosis and lead to invasion and metastasis. One important transcription factor that stimulates gene expression in response to cytokines, UV radiation, and other stimuli is nuclear factor-kappa B (NFkB). To measure activation of the NFkB pathway, the CellSensor NFkB-bla ME-180 cell line (Life Technologies, Carlsbad, CA) that stably expresses beta-lactamase reporter gene under the regulation of a NF-kB response element was used. This assay allows measurement of the NFkB pathway activity induced by compounds in a ME-180 cell line. This system quantitates NF-kB activity using a FRET-based assay system where beta-lactamase expression disrupts FRET, allowing for fluorescent measurement of activity. This cell line has been used to screen the Tox21 10K compound library and to identify compounds that induce the NFkB pathway activity. The cytotoxicity of the Tox21 compound library against the NFkB-bla ME-180 cell line was tested in parallel by measuring cell viability using the CellTiter-Glo assay in the same wells.
Tox21 Assay Protocol Summary:
NFkB-bla ME-180 cells were dispensed at 2,000 cells/6 uL of assay medium per well into black wall/clear-bottom 1536-well plates using a Multidrop Combi (ThermoFisher Scientific, Waltham, MA) dispenser. After the assay plates were incubated at 37 C and 5% CO2 for an overnight, 23 nL of compounds dissolved in DMSO, positive controls or DMSO only was transferred to the assay plate by a Pintool station (Kalypsys, San Diego, CA). The assay plates were incubated at 37 C and 5% CO2 for 5 hr. One uL of LiveBLAzer B/G FRET substrate (Life Technologies) was added using a Flying Reagent Dispenser (Aurora Discovery, San Diego, CA) and the plates were incubated at room temperature for 1.5 hr. Fluorescence intensity (405 nm excitation, 460 nm and 530 nm emissions) was measured using an Envision plate reader (PerkinElmer, Shelton, CT). For cytotoxicity, 3 ul/well of CellTiter-Glo reagent was added into the assay plates using an FRD. After 30 min incubation at room temperature, the luminescence intensity was measured using a ViewLux plate reader (PerkinElmer).
For orientation: In qHTS, concentration-response curves come from the screen itself.
For `SCCSCCS`, the compound was classed as inactive.
Still for that read-out and setting: as for `CC(C)COC(=O)CC(C(=O)OCC(C)C)S(=O)(=O)O` (stereo not given), the entry is “inactive”.
The same measure, in the same setting: next, `O=c1[nH]c(=O)c2ccccc2o1`: “inactive”.
Turning to `CCCCCCCCCCCCOC(C)=O`, the compound was called inactive.
As for `CCCCC(=O)N(C)C`, the compound was called inactive.
On to `CCCCCC(=O)OCC`, for which the outcome was inactive.
As for `CC(C)COC(=O)COc1ccc(Cl)cc1Cl`, the call was inactive.
On the same count and under the same terms, as for `BrC/C=C/CBr`, the entry is “inactive”; as for `CC(=O)OC(C)(C)Cc1ccccc1`, “inactive”; as for `O=S(=O)(O)CCO`, “inactive”.
On to `CCNC(=O)NCCCOc1cccc(CN2CCCCC2)c1`, for which the outcome was inactive.
Same read-out and setting: as for `O=C(Oc1ccccc1C(=O)O)c1ccccc1O`, the entry is “inactive”; as for `CCOC(=O)CC(CC(=O)OCC)(OC(C)=O)C(=O)OCC`, “inactive”; as for `C=CCOCC(O)CCl` (stereo not given), “inactive”.
For the compound `CCC(O)C(C)(C)C` (stereo not given), the result was inactive.
As for `C1CCN2C[C@@H]3C[C@@H](CN4CCCC[C@@H]34)[C@H]2C1`, the outcome was inactive.
With `CC(C)CCCCCCOC(=O)C1CCCCC1C(=O)OCCCCCCC(C)C` (stereo not given), the compound was called inactive.
Turning to `Cc1ccc(S(=O)(=O)NC(=O)NC2CCCCCCC2)cc1`, the outcome was inactive.
As for `O=C1NC2NC(=O)NC2N1` (stereo not given), the outcome was inactive.
On to `CCOC(=O)OCC/C(SC(=O)OCC)=C(\C)N(C=O)Cc1cnc(C)nc1N`, for which the outcome was inactive.
On the same count and under the same terms, next, `COc1ccc(OC)c(NC(=O)CC(C)=O)c1`: “inactive”; `CO[Si](CCCS)(OC)OC`: “inactive”.
In the case of `Nc1ccc(/C=C/c2ccc(N)cc2S(=O)(=O)O)c(S(=O)(=O)O)c1`, the activity, negative = cytotoxic was 1.66% [at 0.628 µM] (inactive).
Regarding `F[Si-2](F)(F)(F)(F)F`, the compound was called inactive.
Regarding `COCC(=O)Nc1c(I)c(C(=O)NCC(O)CO)c(I)c(C(=O)N(C)CC(O)CO)c1I` (stereo not given), the compound was called inactive.
In the case of `CCOC(=O)CC#N`, the call was inactive.
Regarding `O=C(O)c1ccccc1C(=O)Nc1ccc(S(=O)(=O)Nc2nccs2)cc1`, the result was inactive.
For the compound `C=CCCCCCCCCCCC`, the activity, negative = cytotoxic is -9.69% [at 6.95 µM] (inactive).
As for `CC(=O)OCC(=O)[C@@]1(O)[C@H](OC(C)=O)C[C@H]2[C@@H]3CCC4=CC(=O)C=C[C@]4(C)[C@@]3(F)[C@@H](O)C[C@@]21C`, the outcome was inactive.
The same measure, in the same setting: next, `CCCCOC(=O)[C@@H](C)Oc1ccc(Oc2ccc(C(F)(F)F)cn2)cc1`: “inactive”; `NS(=O)(=O)c1cc2c(cc1Cl)NC(CC1CCCC1)NS2(=O)=O` (stereo not given): “inactive”.
In the case of `Cc1ccc(C(=O)C(=O)O)cc1C`, the compound was called inactive.
For the compound `CCS(=O)(=O)CCn1c([N+](=O)[O-])cnc1C`, the compound was classed as inactive.
Regarding `Cc1ccccc1C(=O)N1CC/C(=N\OS(=O)(=O)O)c2ccc(Cl)cc21`, the compound was classed as inactive.
The same measure, in the same setting: as for `CCCCCCCCCOCC1CO1` (stereo not given), the entry is “inactive”; as for `O=[Si]=O`, “inactive”; as for `Cc1oc(=O)oc1CN1CCN(c2cc3c(cc2F)c(=O)c(C(=O)O)c2n3C(C)S2)CC1` (stereo not given), “inactive”.
Still for that read-out and setting: as for `NC(Cc1c[nH]c2ccccc12)C(=O)O` (stereo not given), the entry is “inactive”.
With `O=CO`, the activity, negative = cytotoxic is -18.4% [at 6.95 µM] (inactive).
For the compound `C=CCOC(=O)c1ccc(C(=O)OCC=C)c(C(=O)OCC=C)c1`, the result was inactive.
